Assay results as given in PubChem BioAssay (NCATS).
Inconclusive results are not listed. Activity calls are given as the source filed them. Unless noted, the call rests on the fitted dose curve; in most records, active means well fitted cell-killing curve with a large enough effect; inconclusive means small, poorly fitted or top-dose-only effect; inactive means flat fitted curve, though single readings scatter.

Key:
[1] = Cell Viability - LYMP2-025 (AID 976);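 further: series mostly up to about 92 µM; plate controls were DMSO only for no effect and tetraoctylammonium bromide control for full effect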
How it was run: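 Human lymphoblastoid LYMP2-025 cells, 2500/well, exposed 24 h at 37 C in complete medium in 1536-well qHTS. Viability as cellular ATP by CellTiter-Glo luminescence; AC50 from Hill fits of concentration-response data.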

[2] = Cell Viability - LYMP2-002 (AID 977);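 further: series mostly up to about 92 µM; plate controls were DMSO only for no effect and 92 µM tetraoctylammonium bromide for full effect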
How it was run: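 Luminescent ATP readout (CellTiter-Glo, 30 min room temperature) after 24 h compound exposure at 37 C of a human lymphoblastoid line, 2500 cells/well. AC50 values derived by standard Hill fitting of qHTS concentration-response data.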

[3] = Cell Viability - LYMP2-006 (AID 978); further: series mostly up to about 92 µM; on the % scale 0 is the no-effect control and ±100 the full control effect; nearly all actives have a fitted effect of over 60% in size
How it was run: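 Concentration-dependent loss of intracellular ATP in a human lymphoblastoid line after 24 hr treatment at 37 C was measured by CellTiter-Glo luminescence, with AC50 values obtained from standard Hill-equation modelling.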

[4] = Cell Viability - LYMP2-007 (AID 979);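 further: cells exposed to compound for 24 h before reading; 0% = DMSO only and the negative end = 92 µM tetraoctylammonium bromide; nearly all actives have a fitted effect of over 60% in size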
How it was run: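 Human lymphoblastoid LYMP2-007 cells (2500/well) preincubated 5 h at 37 C, then treated 24 h at 37 C in complete medium. Viability by CellTiter-Glo ATP luminescence after 30 min at room temperature; AC50 from Hill fits.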

[5] = Cell Viability - LYMP2-008 (AID 980); further: on the % scale 0 is the no-effect control and ±100 the full control effect; nearly all actives have a fitted effect of over 60% in size
How it was run: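 LYMP2-008 lymphoblastoid cells (2500/well) plated 5 h, then treated 24 h at 37 C in complete medium. Viability read as intracellular ATP by CellTiter-Glo luminescence after 30 min at room temperature; AC50 from Hill fits.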

[6] = Cell Viability - LYMP2-010 (AID 981); further: on the % scale 0 is the no-effect control and ±100 the full control effect; nearly all actives have a fitted effect of over 55% in size
How it was run: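 Human lymphoblastoid LYMP2-010 cells (2500/well) treated 24 h at 37 C in complete medium; viability read as intracellular ATP by CellTiter-Glo luminescence. AC50 from Hill fits of concentration-response data; tetraoctylammonium bromide positive control.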

[7] = Cell Viability - LYMP2-012 (AID 982);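 further: cellular ATP by luciferase luminescence where a drop means cytotoxicity; cells exposed to compound for one day before reading; 0% = DMSO only and full loss = 92 µM tetraoctylammonium bromide; nearly all actives have a fitted effect of over 55% in size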
[8] = Cell Viability - LYMP2-014 (AID 983);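 further: series mostly up to about 92 µM; plate controls were DMSO only for no effect and 92 µM tetraoctylammonium bromide for full effect; nearly all actives have a fitted effect of over 50% in size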
How it was run: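 LYMP2-014 human lymphoblastoid cells, 2500/well, treated 24 h at 37 C in complete medium; viability by CellTiter-Glo ATP luminescence after 30 min at room temperature. AC50 from Hill fits of qHTS concentration-response; tetraoctylammonium bromide positive control.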

[9] = Cell Viability - LYMP2-016 (AID 984); further: on the % scale 0 is the no-effect control and ±100 the full control effect; nearly all actives have a fitted effect of over 55% in size
How it was run: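 Acute toxicity in a Coriell human lymphoblastoid line is scored as loss of intracellular ATP over 24 h of treatment in complete medium. CellTiter-Glo signal is fitted across concentrations with the Hill equation to give AC50.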

[10] = Cell Viability - LYMP2-018 (AID 985);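 further: compound exposure lasted 24 hr at 37 °C; plate controls were DMSO only for no effect and tetraoctylammonium bromide at 92 µM for full effect; nearly all actives have a fitted effect of over 50% in size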
How it was run: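 Human lymphoblastoid LYMP2-018 cells, 2500/well, settled 5 hr at 37 C then exposed to compound 24 hr at 37 C; intracellular ATP measured by CellTiter-Glo luminescence. AC50 from Hill-equation concentration-response fits.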

[11] = Cell Viability - LYMP2-020 (AID 986);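 further: series mostly up to about 92 µM; plate controls were DMSO only for no effect and tetraoctylammonium bromide at 92 µM for full effect; nearly all actives have a fitted effect of over 55% in size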
How it was run: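 Human lymphoblastoid LYMP2-020 cells (2500/well) preincubated 5 h at 37 C, then treated 24 h at 37 C. Viability measured as intracellular ATP by CellTiter-Glo luminescence after 30 min at room temperature; AC50 from Hill fits.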

[12] = Cell Viability - LYMP2-022 (AID 987)
How it was run: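 LYMP2-022 lymphoblastoid cells (2500/well, complete medium) were treated with compounds for 24 hours at 37 C; intracellular ATP was then read by CellTiter-Glo luminescence after 30 min at room temperature. AC50 values were derived from Hill-equation fits.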

[13] = Cell Viability - LYMP2-024 (AID 988);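 further: plate controls were DMSO only for no effect and 92 µM tetraoctylammonium bromide for full effect; nearly all actives have a fitted effect of over 60% in size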
How it was run: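 Human lymphoblastoid LYMP2-024 cells (2500/well) rested 5 hr, then treated with compound for 24 hr at 37 C in complete medium. Viability was measured as intracellular ATP by CellTiter-Glo luminescence. AC50 values came from Hill-equation fits.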

[14] = Cell Viability - LYMP2-026 (AID 989); further: on the % scale 0 is the no-effect control and ±100 the full control effect; nearly all actives have a fitted effect of over 50% in size
How it was run: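 Human lymphoblastoid LYMP2-026 cells, 2500/well, exposed to compound 24 h at 37 C in complete medium. Viability as intracellular ATP by CellTiter-Glo luminescence; AC50 from Hill fits of qHTS concentration-response.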

[15] = Cell Viability - LYMP1-002 - Assay at 24 hr (AID 993); further: on the % scale 0 is the no-effect control and ±100 the full control effect
How it was run: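 Human lymphoblastoid LYMP1-002 cells (2500/well) treated 24 h at 37 °C; viability as intracellular ATP by CellTiter-Glo luminescence. Tetraoctylammonium bromide as positive control; AC50 from Hill-equation fits of qHTS concentration-response.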

[16] = Cell Viability - LYMP1-002 - Assay at 40 hr (AID 994)
How it was run: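 LYMP1-002 human lymphoblastoid cells (2500/well, complete medium) were treated with compounds for 40 hr at 37 C. Intracellular ATP was measured by CellTiter-Glo luminescence, and AC50 values came from Hill-equation fits of concentration-response data; tetraoctylammonium bromide was the positive control.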

[17] = target: Estrogen receptor (Homo sapiens) (UniProt P03372); test: qHTS assay for small molecule antagonists of estrogen receptor alpha signaling (AID 588513; active means well fitted curve in the direction sought with a large enough effect in the signal ratio, with a control signal flat, not every such curve was filed as active; the % refers to the signal ratio; further: on the % scale 0 is the no-effect control and ±100 the full control effect)
How it was run: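 Cells were plated at 5000/well and incubated 4 h at 37 C. Compounds were added as 1:2 dilution series, duplicates. 17-beta-estradiol (0.5nM final) was added for 18 h before CCF4 detection.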

[18] = target: Estrogen receptor (Homo sapiens) (UniProt P03372); test: qHTS assay for small molecule agonists of estrogen receptor alpha signaling (AID 588514; calls by dose curve;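 further: 0% = vehicle only and 100% = reference agonist; nearly all actives have a fitted effect of over 70% in size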)
How it was run: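 ER-alpha-UAS-bla GripTite HEK293 cells, 5000/well in 2% charcoal/dextran-stripped FBS medium, treated with compound titrations 18 h at 37 C. CCF4 beta-lactamase read by fluorescence after 2 h RT; normalised to 20 nM 17-beta-estradiol (100%) and DMSO (0%), Hill fit for EC50 and efficacy.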

[19] = target: Androgen receptor (Homo sapiens) (UniProt P10275); test: qHTS assay for small molecule antagonists of androgen receptor signaling (AID 588516; active means well fitted curve in the direction sought with a large enough effect in the signal ratio, with a control signal flat, not every such curve was filed as active; the % refers to the signal ratio; further: on the % scale 0 is the no-effect control and ±100 the full control effect)
How it was run: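 Antagonist-mode qHTS: inhibition of R1881 (10 nM)-driven beta-lactamase expression in GripTite HEK 293 cells is measured after 16 h; values are Hill-derived IC50s normalized between R1881 and DMSO wells.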

[20] = target: Bile acid receptor (Homo sapiens) (UniProt Q96RI1); test: qHTS assay for small molecule antagonists of farnesoid X receptor signaling (AID 588526; calls by dose curve; further: on the % scale 0 is the no-effect control and ±100 the full control effect)
How it was run: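 Concentration-response titrations were fitted to the Hill equation for half-maximal inhibition and maximal response, with data normalised to 50 uM chenodeoxycholic acid and DMSO control wells. Cells: FXR-UAS-bla HEK293T, dialyzed FBS.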

[21] = target: Bile acid receptor (Homo sapiens) (UniProt Q96RI1); test: qHTS assay for small molecule agonists of farnesoid X receptor signaling (AID 588527; calls by dose curve;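 further: series mostly up to about 77 µM; 0% = vehicle basal and 100% = reference agonist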); conditions: HEK293T FXR-UAS-bla, beta-lactamase ratio, 16 h; active compounds read high
How it was run: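 Agonist-mode beta-lactamase reporter in GeneBLAzer FXR-UAS-bla HEK293T cells, titration up to 92 uM, 16 h exposure at 37 C, CCF4 fluorescence. Response scaled to DMSO (0%) and 100 uM chenodeoxycholic acid (100%), then Hill-fitted for EC50 and efficacy.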

[22] = target: Glucocorticoid receptor (Homo sapiens) (UniProt P04150); test: qHTS assay for small molecule antagonists of glucocorticoid receptor signaling (AID 588533; active means well fitted inhibition curve with a large enough effect in the signal ratio, with a control signal flat, not every such curve was filed as active; the % refers to the signal ratio)
How it was run: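 Antagonist-mode qHTS: compound titrations added to GRE-bla HeLa cells, then dexamethasone 2 nM final; 18 h, 37 C. CCF4 FRET fluorescence normalized to dexamethasone and DMSO; IC50 from Hill fit.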

Sequence of Estrogen receptor (Homo sapiens) (P03372 whole entry, looked up): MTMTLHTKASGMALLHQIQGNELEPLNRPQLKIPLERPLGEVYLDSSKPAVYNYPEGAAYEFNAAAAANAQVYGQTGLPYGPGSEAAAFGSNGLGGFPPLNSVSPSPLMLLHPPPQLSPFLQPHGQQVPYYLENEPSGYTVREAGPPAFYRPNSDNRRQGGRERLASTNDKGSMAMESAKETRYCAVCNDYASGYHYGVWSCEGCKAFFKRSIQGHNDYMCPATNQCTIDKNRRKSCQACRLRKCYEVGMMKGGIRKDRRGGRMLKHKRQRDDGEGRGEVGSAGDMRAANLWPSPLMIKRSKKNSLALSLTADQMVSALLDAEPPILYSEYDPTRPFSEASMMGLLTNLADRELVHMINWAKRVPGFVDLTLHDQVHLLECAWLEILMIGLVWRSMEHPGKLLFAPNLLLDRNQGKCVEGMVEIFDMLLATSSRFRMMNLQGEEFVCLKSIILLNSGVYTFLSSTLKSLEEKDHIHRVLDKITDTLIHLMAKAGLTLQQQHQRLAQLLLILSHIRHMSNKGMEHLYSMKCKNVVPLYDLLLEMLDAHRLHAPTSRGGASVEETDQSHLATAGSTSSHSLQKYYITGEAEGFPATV
Sequence of Bile acid receptor (Homo sapiens) (Q96RI1 whole entry, looked up): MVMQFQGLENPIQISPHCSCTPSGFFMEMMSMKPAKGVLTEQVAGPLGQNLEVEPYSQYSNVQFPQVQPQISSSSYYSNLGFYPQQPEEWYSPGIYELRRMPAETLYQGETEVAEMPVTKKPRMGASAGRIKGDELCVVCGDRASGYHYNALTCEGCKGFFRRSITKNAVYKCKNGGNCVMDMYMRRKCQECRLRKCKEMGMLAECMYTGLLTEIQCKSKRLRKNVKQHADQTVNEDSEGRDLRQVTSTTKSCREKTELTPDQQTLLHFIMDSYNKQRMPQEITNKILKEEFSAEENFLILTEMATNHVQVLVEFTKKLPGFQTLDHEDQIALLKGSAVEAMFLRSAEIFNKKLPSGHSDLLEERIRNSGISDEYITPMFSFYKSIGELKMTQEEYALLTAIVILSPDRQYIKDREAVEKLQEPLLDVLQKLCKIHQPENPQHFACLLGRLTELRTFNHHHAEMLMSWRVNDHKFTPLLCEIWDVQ
Sequence of Androgen receptor (Homo sapiens) (P10275 whole entry, looked up): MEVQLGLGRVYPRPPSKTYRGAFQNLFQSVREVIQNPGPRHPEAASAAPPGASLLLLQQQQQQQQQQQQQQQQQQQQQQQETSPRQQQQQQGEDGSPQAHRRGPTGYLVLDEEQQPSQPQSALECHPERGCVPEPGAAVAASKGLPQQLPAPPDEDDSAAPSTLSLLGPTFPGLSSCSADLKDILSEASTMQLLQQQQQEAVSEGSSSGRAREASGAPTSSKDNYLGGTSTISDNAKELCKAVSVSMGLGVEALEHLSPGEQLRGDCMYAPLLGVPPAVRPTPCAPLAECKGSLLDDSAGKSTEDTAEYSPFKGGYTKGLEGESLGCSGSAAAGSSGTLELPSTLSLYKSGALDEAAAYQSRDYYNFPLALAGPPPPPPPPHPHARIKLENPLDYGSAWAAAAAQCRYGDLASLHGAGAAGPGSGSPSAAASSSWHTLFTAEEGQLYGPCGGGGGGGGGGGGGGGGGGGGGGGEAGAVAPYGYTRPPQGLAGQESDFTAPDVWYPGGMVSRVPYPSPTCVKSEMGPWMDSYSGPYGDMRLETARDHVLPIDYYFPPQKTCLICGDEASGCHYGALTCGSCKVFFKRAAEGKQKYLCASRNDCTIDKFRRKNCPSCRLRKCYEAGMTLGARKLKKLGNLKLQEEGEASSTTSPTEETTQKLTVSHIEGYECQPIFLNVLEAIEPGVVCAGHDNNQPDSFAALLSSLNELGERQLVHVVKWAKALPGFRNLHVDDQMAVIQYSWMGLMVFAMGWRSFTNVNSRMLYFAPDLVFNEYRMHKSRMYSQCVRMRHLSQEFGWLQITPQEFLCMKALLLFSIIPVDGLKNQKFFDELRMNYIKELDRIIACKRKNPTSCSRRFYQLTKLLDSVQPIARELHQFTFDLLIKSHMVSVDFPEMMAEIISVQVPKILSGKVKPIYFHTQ
Sequence of Glucocorticoid receptor (Homo sapiens) (P04150 whole entry, looked up): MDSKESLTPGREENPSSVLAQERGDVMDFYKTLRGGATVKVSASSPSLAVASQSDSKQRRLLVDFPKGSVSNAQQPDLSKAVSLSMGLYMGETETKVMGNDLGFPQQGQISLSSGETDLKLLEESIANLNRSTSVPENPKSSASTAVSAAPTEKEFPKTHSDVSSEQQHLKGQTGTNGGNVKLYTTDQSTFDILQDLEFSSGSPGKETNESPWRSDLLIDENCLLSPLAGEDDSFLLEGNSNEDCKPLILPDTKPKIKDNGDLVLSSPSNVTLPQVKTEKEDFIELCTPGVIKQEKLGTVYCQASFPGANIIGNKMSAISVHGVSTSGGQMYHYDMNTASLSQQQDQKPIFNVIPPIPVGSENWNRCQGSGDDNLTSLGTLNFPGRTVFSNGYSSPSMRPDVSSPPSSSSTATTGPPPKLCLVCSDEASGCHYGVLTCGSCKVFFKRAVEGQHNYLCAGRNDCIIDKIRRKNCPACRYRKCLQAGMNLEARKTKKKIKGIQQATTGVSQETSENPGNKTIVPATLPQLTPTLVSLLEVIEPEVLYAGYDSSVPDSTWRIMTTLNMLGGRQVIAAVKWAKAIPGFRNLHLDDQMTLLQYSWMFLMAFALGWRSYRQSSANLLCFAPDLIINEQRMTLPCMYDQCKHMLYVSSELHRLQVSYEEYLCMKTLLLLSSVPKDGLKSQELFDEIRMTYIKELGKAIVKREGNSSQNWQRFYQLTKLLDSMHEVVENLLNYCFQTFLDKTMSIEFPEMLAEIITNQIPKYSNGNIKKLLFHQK

O=NN(CCO)CCO
inactive: Potency [1] | Potency [2] | Potency [3] | Potency [4] | Potency [5] | Potency [6] | Potency [7] | Potency [8] | Potency [9] | Potency [10] | Potency [11] | Potency [12] | Potency [13] | Potency [14] | Potency [15] | Potency [16] | Potency [17] | Potency [18] | Potency [19] | outcome [20] | activation [21] 3.77% | Potency [22]
